The values below come from the supplement of paper PMC9023506.

Structures are written as SMILES. Structures can show the parent of a compound that is named as a salt.

The assay concerns Danio rerio larvae (5 dpf). Briefly: habituation to 1-s acoustic pulses, difference vs DMSO (percentage points (treated minus DMSO)); higher = more of the behaviour than the DMSO vehicle control. Particulars: 10 µM; exposure time: 3 h pre-incubation + 3 h imaging. As to the method:
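5-dpf wild-type zebrafish larvae were imaged in 96-well plates. They were treated with 190 Tocris FDA-approved drugs at 10 µM (1 µl/ml DMSO) for 3 h before and 3 h during imaging at 28.5 °C, 48 larvae per drug. Automated image analysis gave % time moving and optomotor responses. Values are drug group mean minus DMSO vehicle mean (n=844), in percentage points, for 10 behaviours.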
In the case of `CCCCCCCN(CC)CCCC(O)c1ccc(NS(C)(=O)=O)cc1` (stereo not given) [Ibutilide hemifumarate], the “habituation to 1-s acoustic pulses” value amounted to 2.78.
Under `Nc1cccc2c1CN(C1CCC(=O)NC1=O)C2=O` (stereo not given) [Lenalidomide] stands -1.09; under `CN(C)CC/C=C1/c2ccccc2COc2ccc(CC(=O)O)cc21` [Olopatadine hydrochloride], 0.997; under `COc1cc([C@@H]2c3cc4c(cc3[C@@H](O[C@@H]3O[C@@H]5CO[C@@H](C)O[C@H]5[C@H](O)[C@H]3O)[C@H]3COC(=O)[C@H]23)OCO4)cc(OC)c1O` [Etoposide], 0.485.
Under `CC(=O)Oc1ccccc1C(=O)O` [Aspirin] stands -5.13; under `CC(C)C(=O)Nc1ccc([N+](=O)[O-])c(C(F)(F)F)c1` [Flutamide], -15.5.
Under `COc1ccc(C[C@@H](C)NC[C@H](O)c2ccc(O)c(NC=O)c2)cc1` [Arformoterol tartrate] stands -3.34; under `COc1c(C)c2c(c(O)c1C/C=C(\C)CCC(=O)O)C(=O)OC2` [Mycophenolic acid], 1.78.
Regarding `CC(C)OC(=O)C(C)(C)Oc1ccc(C(=O)c2ccc(Cl)cc2)cc1` [Fenofibrate], the “habituation to 1-s acoustic pulses” value is -5.04.
Under `CNC(=O)c1ccccc1Sc1ccc2c(/C=C/c3ccccn3)n[nH]c2c1` [Axitinib] stands -2.02; under `Nc1ncn([C@H]2C[C@H](O)[C@@H](CO)O2)c(=O)n1` [Decitabine], 5.67; under `CC(=O)S[C@@H]1CC2=CC(=O)CC[C@]2(C)[C@H]2CC[C@@]3(C)[C@@H](CC[C@@]34CCC(=O)O4)[C@H]12` [Spironolactone], -0.287.
Under `CCCc1nc(C(C)(C)O)c(C(=O)O)n1Cc1ccc(-c2ccccc2-c2nnn[nH]2)cc1` [Olmesartan] stands 3.67.
Then `Cc1nc(Nc2ncc(C(=O)Nc3c(C)cccc3Cl)s2)cc(N2CCN(CCO)CC2)n1` [Dasatinib], with -0.705; and `CC(=O)Nc1ccc(O)cc1` [Acetaminophen], with -1.9; and `N#Cc1ccc2[nH]cc(CCCCN3CCN(c4ccc5oc(C(N)=O)cc5c4)CC3)c2c1` [Vilazodone hydrochloride], with -3.73.
As to `CC/C(=C(\c1ccccc1)c1ccc(OCCN(C)C)cc1)c1ccccc1` [Tamoxifen citrate], the “habituation to 1-s acoustic pulses” value was -6.99.
Under `COc1cc2nccc(Oc3ccc(NC(=O)C4(C(=O)Nc5ccc(F)cc5)CC4)cc3)c2cc1OC` stands -4.53; under `OC(c1cc(C(F)(F)F)nc2c(C(F)(F)F)cccc12)C1CCCCN1` (stereo not given) [Mefloquine hydrochloride], 0.613.
`O=C(O)c1cc(/N=N/c2ccc(S(=O)(=O)Nc3ccccn3)cc2)ccc1O` [Sulfasalazine]: the “habituation to 1-s acoustic pulses” value is 0.389.
Take `O=c1n(CCCN2CCN(c3cccc(Cl)c3)CC2)nc2ccccn12` [Trazodone hydrochloride]: the “habituation to 1-s acoustic pulses” value is -10.7.
Then `CC(C)Nc1cccnc1N1CCN(C(=O)c2cc3cc(NS(C)(=O)=O)ccc3[nH]2)CC1` [Delavirdine mesylate], with -7.61; and `NC(=O)N1c2ccccc2C=Cc2ccccc21` [Carbamazepine], with 2.65; and `O=C(c1ccc(OCCN2CCCCC2)cc1)c1c(-c2ccc(O)cc2)sc2cc(O)ccc12` [Raloxifene hydrochloride], with 1.64.
As to `Cc1ccc(-c2cc(C(F)(F)F)nn2-c2ccc(S(N)(=O)=O)cc2)cc1` [Celecoxib], the “habituation to 1-s acoustic pulses” value is -9.42.
On to `CCCCCOC(=O)Nc1nc(=O)n([C@@H]2O[C@H](C)[C@@H](O)[C@H]2O)cc1F` [Capecitabine], for which the “habituation to 1-s acoustic pulses” value was -3.26.
Under `CCOC(=O)N1CCC(=C2c3ccc(Cl)cc3CCc3cccnc32)CC1` [Loratidine] stands -7.1; under `CS(=O)(=O)CCNCc1ccc(-c2ccc3ncnc(Nc4ccc(OCc5cccc(F)c5)c(Cl)c4)c3c2)o1` [Lapatinib], -1.43; under `COC(=O)C1=C(C)NC(C)=C(C(=O)OC(C)C)C1c1cccc2nonc12` (stereo not given) [Isradipine], -13.5.
For `CC(c1cc2ccccc2s1)N(O)C(N)=O` (stereo not given) [Zileuton], the “habituation to 1-s acoustic pulses” value is 7.12.
With `CN1CCN(CCCN2c3ccccc3Sc3ccc(Cl)cc32)CC1` [Prochlorperazine dimaleate], the “habituation to 1-s acoustic pulses” value was -7.34.
Under `CC(C)(C#N)c1cc(Cn2cncn2)cc(C(C)(C)C#N)c1` [Anastrozole] stands 6.34.
Turning to `CCCN(CCC)S(=O)(=O)c1ccc(C(=O)O)cc1` [Probenecid], the “habituation to 1-s acoustic pulses” value is 4.24.
For `CN(C)CCC[C@@]1(c2ccc(F)cc2)OCc2cc(C#N)ccc21` [Escitalopram oxalate], the “habituation to 1-s acoustic pulses” value was -4.74.
Under `Cc1c(-c2ccc(O)cc2)n(Cc2ccc(OCCN3CCCCCC3)cc2)c2ccc(O)cc12` [Bazedoxifene acetate] stands 0.273; under `CC(C)COCC(CN(Cc1ccccc1)c1ccccc1)N1CCCC1` (stereo not given) [Bepridil hydrochloride], -6.51; under `C=CC(=O)N1CCC[C@@H](n2nc(-c3ccc(Oc4ccccc4)cc3)c3c(N)ncnc32)C1` [Ibrutinib], -7.68.
As for `CCc1c2c(nc3ccc(OC(=O)N4CCC(N5CCCCC5)CC4)cc13)-c1cc3c(c(=O)n1C2)COC(=O)[C@]3(O)CC`, the “habituation to 1-s acoustic pulses” value turned out to be 10.3.
Then `CN1CCC[C@@H]1Cc1c[nH]c2ccc(CCS(=O)(=O)c3ccccc3)cc12` [Eletriptan hydrobromide], with 10.1.
Then `NS(=O)(=O)c1cc(C(=O)O)c(NCc2ccco2)cc1Cl` [Furosemide], with 1.08.
